# Measurements from the supplement of paper PMC4709259.
# Where a name gives a salt, the structure may show the parent alone. ± gives the standard deviation.
# Tested on: Jurkat
# Test: cell count relative to DMSO control (fraction of control); higher = more cells (less growth inhibition)
# Conditions: 48 h
row,Compound,cell count
1,CCC1(C)CC(=O)NC1=O (stereo unspecified) [Ethosuximide] (concentration: 25 µM),1.08 ± 0.074
2,Cc1ccc(S(=O)(=O)NC(=O)NN2CCCCCC2)cc1 [Tolazamide] (concentration: 25 µM),0.657 ± 0.12
3,O=C(O)c1cn(C2CC2)c2cc(N3CCNCC3)c(F)cc2c1=O [Ciprofloxacin] (concentration: 25 µM),1.04 ± 0.13
4,CC12CC3CC(C)(C1)CC(N)(C3)C2 [Memantine·HCl] (concentration: 25 µM),0.797 ± 0.017
5,Clc1ccc2nsnc2c1NC1=NCCN1 [Tizanidine·HCl] (concentration: 25 µM),0.771 ± 0.054
6,Oc1ncnc2[nH]ncc12 [Allopurinol] (concentration: 25 µM),0.701 ± 0.13
7,CC[C@H](C)C(=O)O[C@H]1C[C@@H](C)C=C2C=C[C@H](C)[C@H](CC[C@@H]3C[C@@H](O)CC(=O)O3)[C@H]21 [Lovastatin] (concentration: 25 µM),0.664 ± 0.15
8,Cc1ccsc1C(=CCCN1CCC[C@@H](C(=O)O)C1)c1sccc1C [Tiagabine·HCl] (concentration: 25 µM),0.839 ± 0.013
9,CN(C)CCCC1(c2ccc(F)cc2)OCc2cc(C#N)ccc21 (stereo unspecified) [Citalopram·HBr] (concentration: 25 µM),1.15 ± 0.039
10,CC(C)(C#N)c1cc(Cn2cncn2)cc(C(C)(C)C#N)c1 [Anastrozole] (concentration: 25 µM),0.933 ± 0.054
11,O=C1CCC(N2C(=O)c3ccccc3C2=O)C(=O)N1 (stereo unspecified) [Thalidomide] (concentration: 25 µM),1.01 ± 0.12
